From PubChem BioAssay (NCATS) come the findings set out here.

Structures are written as SMILES. Inconclusive results are not listed. Activity calls are given as the source filed them. Calls come from the whole dose curve; as a rule, active = well fitted inhibition curve with a large enough effect; inconclusive = small, poorly fitted or top-dose-only effect; inactive = flat fitted curve, though single readings scatter.
% is set by controls: 0 for no effect and ±100 for the full control effect; potency is the fitted concentration of half-maximal effect.

The experiment deals with HEK293. Nature of the experiment: Cytotoxic Profiling of Annotated Libraries Using Quantitative High-Throughput Screening (AID 1296008). Note: nearly all actives have a fitted effect of over 60% in size. The note with it: Five cell lines viability, CellTiter-Glo ATP luminescence, 48-72 h; max response: hits give low values. The method, boiled down: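 Cells exposed to compounds for 48 or 72 hr at 37 degrees Celsius. Viability read as ATP-coupled luminescence with CellTiter-Glo after 10 min at room temperature.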
On the technique in general: In ATP-based viability assays light output follows the ATP content of the culture.
Turning to `CC1OC(OC2CCC3(C)C(CCC4(C)C3CC=C3C5CC(C)(C)CCC5(C(=O)OC5OC(CO)C(O)C(O)C5O)CCC34C(=O)O)C2(C)C)C(O)C(O)C1O` (stereo not given), the max response was -0.856% (inactive).
Turning to `COC1C(=O)CCC2(CO2)C1(O)C1(C)OC1CC=C(C)C` (stereo not given), the max response is -34.7% (inactive).
For `CC(C)(C)NCCCNC(=O)c1cccc(Br)c1`, the max response is 0.813% (inactive).
Take `CC(=O)/C=C/[C@H]1[C@](C)(O)[C@@H](O)[C@H](OC(C)=O)C2C(C)(C)CCC[C@@]21C` (stereo not given in full): the max response is -3.84% (inactive).
As to `C=C1C(OC(C)=O)CCC2(C)CC3(OC)OC(=O)C(C)=C3CC12` (stereo not given), the max response was -22.9% (inactive).
Turning to `Cc1cc(OCc2nnc(SC3CCCC3)n2-c2cccnc2)ccc1-c1ccc(S(C)(=O)=O)cc1`, the Potency is 291 nM (active).
As for `CC(/C=C/C1=CC2=CC(=O)C(C)(O)C(O)C2=CO1)=C\C(C)CCO` (stereo not given), the max response is -3.02% (inactive).
As to `C[C@]1(CO)CCC[C@]2(C)C3=C(CCC12)COC3` (stereo not given in full), the max response is -9.57% (inactive).
For the compound `C=C(C(=O)O)C1CC2=C(C)CCCC2(C)C[C@@H]1O` (stereo not given in full), the max response was -3% (inactive).
Take `CCn1c(=O)c(-c2ccn[nH]2)cc2c(C)nc(N)nc21`: the Potency is 4610 nM (active).
For `C=C[C@H]1C(O[C@@H]2O[C@H](CO)[C@@H](O)[C@H](O)[C@H]2O)OC=C2C(=O)N3CCc4c([nH]c5ccccc45)[C@H]3C[C@H]21` (stereo not given in full), the max response was -11.2% (inactive).
Turning to `C[C@@H]1C[C@@H]([C@@H](O)C(C)(C)O)O[C@H]2C[C@@]3(C)C(=C12)C[C@H](O)[C@H]1[C@@]2(C)CCC(=O)C(C)(C)C2CC[C@@]13C` (stereo not given in full), the max response was 3.48% (inactive).
Regarding `C[C@@H]1O[C@@H](O[C@@H]2[C@@H](O[C@@H]3O[C@@H](C)[C@H](O[C@@H]4OC[C@H](O)[C@H](O[C@@H]5OC[C@@H](O)[C@H](O)[C@H]5O)[C@H]4O)[C@@H](O[C@@H]4OC[C@](O)(CO)[C@H]4O)[C@H]3O)[C@H](OC(=O)[C@]34CCC(C)(C)C[C@H]3C3=CCC5[C@@]6(C)C[C@H](O)[C@H](O[C@@H]7O[C@H](CO[C@@H]8OC[C@H](O)[C@H](O)[C@H]8O)[C@@H](O)[C@H](O)[C@H]7O)C(C)(C)C6CC[C@@]5(C)[C@]3(C)C[C@H]4O)OC[C@H]2O)[C@H](O)[C@H](O)[C@H]1O` (stereo not given in full), the max response was 0.0429% (inactive).
Regarding `CC1(C)CCCC2(C)C1C(O)C=C(CO)C2(O)CO` (stereo not given), the max response was -0.916% (inactive).
With `CCOc1ccc(S(=O)(=O)n2c(C)nc3ccccc32)cc1`, the max response is -8.26% (inactive).
On to `CC1(C)CC[C@@]2(C(=O)O[C@@H]3O[C@H](CO)[C@@H](O)[C@H](O)[C@H]3O)C(C1)C1=CCC3[C@@]4(C)CC[C@@H](O[C@@H]5O[C@H](C(=O)O)[C@@H](O[C@@H]6OC[C@@H](O)[C@H](O)[C@H]6O)[C@H](O[C@@H]6OC[C@](O)(CO)[C@H]6O)[C@H]5O)C(C)(C)C4CC[C@@]3(C)[C@]1(C)C[C@H]2O` (stereo not given in full), for which the max response was -3.68% (inactive).
As to `CC/C=C\CC1C(=O)C=CC1(CCCCCCCC(=O)O)OC(C)=O` (stereo not given), the max response was 2.73% (inactive).
In the case of `COc1cc(/C=C/C(=O)O[C@H]2[C@H](O)[C@@H](CO)O[C@@]2(CO)O[C@H]2O[C@H](CO)[C@@H](O)[C@H](O)[C@H]2O)ccc1O`, the max response was 0.588% (inactive).
In the case of `CC(C)(O[C@@H]1O[C@H](CO)[C@@H](O)[C@H](O)[C@H]1O)C(OC(=O)/C=C\c1ccc(O)cc1)C(=O)OCc1ccc(O[C@@H]2O[C@H](CO)[C@@H](O)[C@H](O)[C@H]2O)cc1` (stereo not given in full), the max response was -30.7% (inactive).
For the compound `CC1CCC2C(C)(C)[C@@H](O)CC[C@]2(C)C12Cc1c(O)cc3c(c1O2)CN(C(CCC(=O)O)C(=O)O)C3=O` (stereo not given in full), the max response was -4.16% (inactive).
Same read-out and setting: next, `C/C=C/C=C/C(=O)N1CC[C@]23c4ccccc4N[C@H]4N(C)c5cccc6c5[C@@]42CCN([C@H]6C2OC2(C)C)[C@H]13` (stereo not given in full): -2.78% (inactive).
For `C/C=C/C=C/[C@@H]1O[C@](O)([C@H](CC)C(=O)NC/C=C/C=C(\C)[C@@H](OC)[C@@H](C)C2OC(/C=C/C=C/C=C(\C)C(=O)c3c(O)cc[nH]c3=O)[C@H](O)[C@@H]2O)[C@H](O)[C@H](O)C1(C)C` (stereo not given in full), the max response was 1.43% (inactive).
Regarding `CCC(C)C(=O)OC1CC(C)C=C2C=CC(C)C(CCC(O)CC(O)CC(=O)O)C21` (stereo not given), the max response is -0.653% (inactive).
Take `O=C(O)c1cc(-c2c(-c3ccccc3)nn3ccccc23)n[nH]c1=O`: the max response was -2.65% (inactive).
On the same count and under the same terms, next, `O=C(CN1C(=O)C2(CCCC2)NCC1c1cc(F)cc(F)c1)Nc1ccc2c(c1)CC1(C2)C(=O)Nc2ncccc21` (stereo not given): -6.98% (inactive).
